Test results reported in PubChem BioAssay AID588413 (Sanford-Burnham Center for Chemical Genomics, 2011).
Screen size: about 340,000 compounds; about 2,500 (0.74%) were called active.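 How the source made its calls: active means inhibition above about 55% (limit read from the data); inactive means the rest.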 Only a selection was taken, and actives are over-represented in it overall.

Test: blockers of Gli reporter signaling – luciferase luminescence, Sufu-KO-LIGHT cells, uHTS, primary screen (AID 588413);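 further: 0% = DMSO-treated cells and 100% = wells with medium but no cells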
Settings: Sufu-KO-LIGHT fibroblasts, at 5 µM, hits give high values
For `O=C(CSCc1ccccc1)N1CCc2ccccc21`, the inhibition was -87.8% (inactive).
In the case of `Cc1ccc(S(=O)(=O)NCCC(=O)NC2CCN(Cc3ccccc3)CC2)cc1`, the inhibition is reported as 3.57% (inactive).
In the case of `Oc1c(CN2CCN(c3ccc(F)cc3)CC2)cc(Cl)c2cccnc12`, the inhibition is reported as 92.7% (active).
In the case of `CCCCCCCCCCOC(=O)Cn1c(COc2ccc(C)cc2)[n+](C)c2ccccc21`, the inhibition is reported as 83.1% (active).
For `Cc1ccccc1NC(=O)Cn1cc(C(=O)C2CC2)c2ccccc21`, the inhibition was -3.91% (inactive).
With `CCOC(=O)CN(C(=O)COc1nc(-c2ccccc2)cc(C)c1C#N)c1ccc(F)cc1` the inhibition was 5.59% (inactive).
In the case of `CN(C)S(=O)(=O)c1ccc(Cl)c(NC(=O)COC(=O)CC(NC(N)=O)c2ccc(Cl)cc2)c1` (stereo not drawn), the inhibition is reported as -2.2% (inactive).
With `COc1ccccc1N(CC(=O)Nc1ccccc1C(=O)N1CCCC1)S(C)(=O)=O` the inhibition was -5.37% (inactive).
In the case of `Cc1ccc(NC(=O)C(C)Sc2nnc(C3CC3)n2C2CC2)cc1S(=O)(=O)N1CCOCC1` (stereo not drawn), the inhibition is reported as 4.31% (inactive).
In the case of `c1ccc(C(=NNc2nc3ccccc3s2)c2ccccn2)cc1`, the inhibition is reported as 82.5% (active).
For `O=C1/C(=C\c2ccc([N+](=O)[O-])cc2)CS(=O)(=O)C/C1=C/c1ccc([N+](=O)[O-])cc1`, the inhibition was 65.4% (active).
In the case of `O=C1/C(=C\c2cccnc2)CN(Cc2ccccc2)C/C1=C\c1cccnc1`, the inhibition is reported as 99.3% (active).
For `CSc1nsc(SC)c1NC(=O)OC1CCCCC1`, the inhibition was 3.57% (inactive).
In the case of `Cn1c(=O)c2c(nc(NCCc3ccccc3)n2Cc2ccccc2)n(C)c1=O`, the inhibition is reported as 62.7% (active).
With `CCOC(=O)c1c(C)nn(-c2ncccc2NC(=O)CCC(=O)O)c1C` the inhibition was 1.77% (inactive).
In the case of `O=C1/C(=C/c2ccc(F)cc2)SC(=S)N1NS(=O)(=O)c1ccccc1`, the inhibition is reported as 59.1% (active).
With `O=C(CCN1CCCO1)N1CCCC(N2CCN(c3cccc(C(F)(F)F)c3)CC2)C1` (stereo not drawn) the inhibition was 8.15% (inactive).
With `CC(=O)c1cc(-c2ccccc2)n(CCC(=O)NC2CCCCCC2)c1C` the inhibition was 1.89% (inactive).
With `CCc1cccc2c3c([nH]c12)C(CC)(CC(=O)O)OCC3` (stereo not drawn) the inhibition was -4.38% (inactive).
For `CCc1nc2sc3c(Cl)ncnc3c2c2c1CCCC2`, the inhibition was -1.03% (inactive).
For `CC1CC2=C(CC1/C=N/NC(N)=S)C(C)(C)CCC2` (stereo not drawn), the inhibition was 72.7% (active).
With `CC(OC(=O)c1ccc([N+](=O)[O-])cc1)C(=O)NCC1CCCCC1` (stereo not drawn) the inhibition was 6.02% (inactive).
With `CCCc1c(C(=O)Nc2ccc(F)cc2)cnn1-c1ccccc1` the inhibition was -12.3% (inactive).
With `CC1CCc2sc(C(=O)NCC(c3ccco3)N3CCCCC3)cc2C1` (stereo not drawn) the inhibition was 16.2% (inactive).
In the case of `Cc1cccc(NC(=O)C2CCCN2S(=O)(=O)c2ccc(F)cc2)c1C` (stereo not drawn), the inhibition is reported as 10.9% (inactive).
With `COc1ccc(Br)cc1/C=N/Nc1ccc(Cl)c(C(=O)O)c1` the inhibition was 8.66% (inactive).
For `CCc1nnc(NC(=O)CCN(c2ccc(C)cc2)S(=O)(=O)c2ccccc2)s1`, the inhibition was -7.2% (inactive).
For `O=C(NC1CCc2ccccc21)C12CN(Cc3ccccc3)CC1C(c1cccc([N+](=O)[O-])c1)=NO2` (stereo not drawn), the inhibition was 6.88% (inactive).
For `O=C(NCCC1CCCCN1S(=O)(=O)c1cccs1)C(=O)Nc1ccc(F)cc1F` (stereo not drawn), the inhibition was 15.3% (inactive).
With `CCOC(=O)c1[nH]c2ccccc2c1N=C(C)N(CC)CC` the inhibition was 4.83% (inactive).
For `COc1ccc(Cc2nnc(N/N=C/c3ccccc3O)[nH]c2=O)cc1OC`, the inhibition was 88.1% (active).
For `Cc1ccccc1CS(=O)(=O)CC1(O)CCN(C(=O)c2cccc(C(F)(F)F)c2)CC1`, the inhibition was 0.32% (inactive).
For `CCOC(=O)[C@H]1[C@H]2COc3ccc(Cl)cc3[C@@H]2N2C(=O)c3cc(C)ccc3NC(=O)[C@@]12C`, the inhibition was 1.26% (inactive).
In the case of `CCOC(=O)C(CO)NC(=O)C1(NC(C)=O)CCCC1` (stereo not drawn), the inhibition is reported as -2.14% (inactive).
With `CCOC(=O)C1(CCOC)CCN(Cc2cc3ccccc3s2)CC1` the inhibition was -4.84% (inactive).
For `Cc1ccc(S(=O)(=O)c2nc(-c3cccs3)oc2NCc2cccnc2)cc1`, the inhibition was 3.04% (inactive).
With `Cc1cc(C)c(C)c(S(=O)(=O)Nc2cccnc2)c1C` the inhibition was 1.03% (inactive).
With `Cn1c(=O)n(C)c2cc(NS(=O)(=O)c3ccc(F)cc3)ccc21` the inhibition was 0.54% (inactive).
With `CCCCC(=O)Nc1ccc(C(=O)Nc2cc(C(F)(F)F)ccc2Cl)cc1` the inhibition was 5.23% (inactive).
With `Cc1nnc(N/N=C/c2ccccn2)[nH]c1=O` the inhibition was 62.7% (active).
With `Cc1cc(S(=O)(=O)N2CCOCC2)ccc1OCC(=O)Nc1cccc(C(F)(F)F)c1` the inhibition was -8.26% (inactive).
For `NC(=O)CC(NC(=O)Cc1ccc(Br)cc1)c1ccc(NC2CC3CCC2C3)c([N+](=O)[O-])c1` (stereo not drawn), the inhibition was 19% (inactive).
For `COc1ccccc1CNC(=O)C1CCN(c2nc3ccccc3o2)CC1`, the inhibition was 79.4% (active).
With `CC(C)c1ccc(C2C(C#N)=C(N)Oc3c2oc(CO)cc3=O)cc1` (stereo not drawn) the inhibition was -0.24% (inactive).
With `CCC(=C/c1sc2ccc3ccccc3c2[n+]1C)/C=C1\Sc2ccc3ccccc3c2N1C` the inhibition was 64.2% (active).
For `CCCC1=Nc2cc(C(=O)NCc3ccco3)ccc2Sc2ccccc21`, the inhibition was 65.9% (active).
For `COc1cc2c(cc1OC)CN(CC(=O)Nc1ccc(F)cc1)CC2`, the inhibition was 9.09% (inactive).
With `Cc1cc(C(=O)NC2CC(C)(C)Cc3c2cnn3-c2ccccc2)n[nH]1` (stereo not drawn) the inhibition was 7.64% (inactive).
With `Cn1c(=O)c2c(nc(NCc3ccccc3)n2CC(N)=O)n(C)c1=O` the inhibition was 0.59% (inactive).
In the case of `O=C1/C(=C/c2ccc(F)cc2)SC(=S)N1CCCC(=O)N1CCCCC1CCO` (stereo not drawn), the inhibition is reported as -14.7% (inactive).
In the case of `CO/N=C/c1cn(-c2ccc(Cl)cc2)nn1`, the inhibition is reported as -5.6% (inactive).
With `CCOc1ccc(NC(=O)c2ccc(NC(=O)CN3C(=O)C(=O)N(CC(C)C)C3=O)cc2)cc1` the inhibition was -34.9% (inactive).
For `O=C(N/N=C/c1ccccn1)C12CC3CC(CC(C3)C1)C2`, the inhibition was -2.98% (inactive).
With `COCCCNC(=S)N1CCCC(c2nc3cc(C)c(C)cc3[nH]2)C1` (stereo not drawn) the inhibition was 15.7% (inactive).
For `CNc1ccc(SC#N)cc1`, the inhibition was 60.3% (active).
With `CCc1c(C)nc2cc(C)[nH]n2c1=O` the inhibition was 75% (active).
With `Cc1ccc(Cl)cc1-c1ccc(/C=N/n2cnnc2)o1` the inhibition was 20.2% (inactive).
With `CCN(CC(=O)Nc1cc(Cl)ccc1C)C(=O)CSCc1ccc(C)cc1` the inhibition was 62.8% (active).
For `Cc1ccc(C(=O)Nc2sc(Cc3ccc4c(c3)OCO4)c(C)c2C(N)=O)cc1`, the inhibition was -1.06% (inactive).
For `CN1CCN(CCC(=O)N/N=C/C=C2\N(C)c3ccccc3C2(C)C)CC1`, the inhibition was 29.6% (inactive).
With `Cc1ccccc1N1CCN(CC(=O)NCc2ccc(Cl)cc2)CC1` the inhibition was 6.04% (inactive).
In the case of `CCCn1cc(S(=O)(=O)c2ccc(C)cc2)c(=O)c2cc(OCC)ccc21`, the inhibition is reported as 32.4% (inactive).
For `CC(=O)c1cccc(CN2CCC(CO)(Cc3ccccc3)CC2)c1`, the inhibition was 30.4% (inactive).
For `NC(=O)c1ccc(N2CCCC2)nc1`, the inhibition was 1.14% (inactive).
In the case of `Cn1c(CCN2CCCC2)nc2cc(NS(=O)(=O)c3ccccc3)ccc21`, the inhibition is reported as 12.8% (inactive).
With `CC1(C)CCSC(/C=C/c2ccccc2)=N1` the inhibition was 4.7% (inactive).
For `COc1cccc(C(=O)Nc2c3c(nn2-c2cccc(C)c2C)CS(=O)(=O)C3)c1OC`, the inhibition was 5.94% (inactive).
With `Cc1nnc(SCC(=O)Nc2cccc(N)c2)n1-c1ccccc1` the inhibition was -28.9% (inactive).
With `O=C1CSC(=O)N1CCOCCN1C(=O)CSC1=O` the inhibition was -19.6% (inactive).
In the case of `Cc1cc(C(=O)NCCc2ccc(Cl)cc2)n(-c2ccccc2)n1`, the inhibition is reported as -16.3% (inactive).
In the case of `COC(=O)CNC(=O)c1cc(-c2ccncc2)nc2ccccc12`, the inhibition is reported as -8.23% (inactive).
For `NC(=S)NN=C1CCCC(C(F)(F)F)C1` (stereo not drawn), the inhibition was 4.43% (inactive).
With `Cc1ccc(O)c(NC(=S)NC(=O)COc2ccc(Br)cc2)c1` the inhibition was -1.7% (inactive).
With `COC(=O)Cc1[nH]n(-c2nc3ccccc3s2)c(=O)c1C(C)=Nc1ccc(OC)cc1` the inhibition was 79.5% (active).
With `COc1cccc2cc(C(=O)N(C)C)c(=O)oc12` the inhibition was -0.51% (inactive).
For `C[C@]1(C(=O)NCCc2c[nH]c3ccccc23)C=C[C@@H](Cc2ccccc2)N1C(=O)c1ccccc1`, the inhibition was 6.62% (inactive).
In the case of `COc1ccc(NC(=O)NNC(=O)COc2cc(C)c(Cl)c(C)c2)c(OC)c1`, the inhibition is reported as -3.14% (inactive).
With `O=C(O)C1CC(=O)N(Cc2cccnc2)C1` (stereo not drawn) the inhibition was -11.1% (inactive).
For `CCc1ccc(-n2c(SCc3cc(=O)n4cc(Br)ccc4n3)nc3[nH]ncc3c2=O)cc1`, the inhibition was 5.99% (inactive).
With `COc1ccc(CCNC(=O)CSc2nc3[nH]ncc3c(=O)n2-c2cccc(C(F)(F)F)c2)cc1OC` the inhibition was 0.76% (inactive).
With `CC1=Nn2c(nnc2-c2ccccc2)SC1` the inhibition was 5.28% (inactive).
For `Cc1nn(Cc2ccc(F)cc2)c(C)c1NC(=O)c1noc2c1CCc1ccccc1-2`, the inhibition was 6.19% (inactive).
In the case of `CCCN(c1ccc(C)cc1)c1nc(=O)c2cccnc2s1`, the inhibition is reported as 11.6% (inactive).
For `COc1cc(C(=O)OC(C)C(=O)NCC2CCCCC2)cc(NC(=O)c2ccco2)c1OC` (stereo not drawn), the inhibition was 61.1% (active).
For `COc1cc(/C=N/NC(=O)c2cc(-c3ccccc3C)nc3ccccc23)cc(OC)c1O`, the inhibition was 3.09% (inactive).
With `C=CCNC(=O)COc1coc(CN2CCN(Cc3ccccc3)CC2)cc1=O` the inhibition was 3.43% (inactive).
For `COc1ccc(C(=O)NCC(=O)N/N=C/c2ccc([N+](=O)[O-])o2)cc1OC`, the inhibition was -0.07% (inactive).
In the case of `Cc1ccc(S(=O)(=O)N2CCN(C(=O)c3ccc(-n4cncn4)c([N+](=O)[O-])c3)CC2)cc1`, the inhibition is reported as 1.3% (inactive).
In the case of `C[C@@H]1CN([C@@H](C)CO)C(=O)c2cc(NC(=O)C3CC3)ccc2O[C@H]1CN(C)C`, the inhibition is reported as -16% (inactive).
In the case of `O=C(Nc1ccccc1C(=O)Nc1ccncc1)c1ccc([N+](=O)[O-])cc1`, the inhibition is reported as -25.8% (inactive).
In the case of `Cn1c(=O)c2c(nc(NCCNC(=O)c3ccco3)n2Cc2ccccc2F)n(C)c1=O`, the inhibition is reported as -26.1% (inactive).
With `CCN(CCO)C(=S)Nc1cc(C(=O)OC)ccc1C(=O)OC` the inhibition was 96.9% (active).
For `Cc1ccc(-c2c[n+](CC(=O)Nc3ccccc3)c3n2CCC3)cc1`, the inhibition was -11.4% (inactive).
